Source: PMC7862700, “An all-to-all approach to the identification of sequence-specific readers for epigenetic DNA modifications on cytosine”

Experiments:
Experiment in all cases: DAPPL (digital affinity profiling via proximity ligation, sequencing); 10 mM Tris-HCl pH 7.5, 50 mM NaCl, 1 mM DTT, 4% glycerol, room temperature, 30 min; GST-TFs on glutathione beads, 16-mer random dsDNA library, 0.1% formaldehyde crosslink after washing; high values mean tight binding
[1] = target: T1, FEV (Homo sapiens, UniProt Q99581 1-238); conditions: protein: recombinant; tags: N-terminal GST; dsDNA, one strand shown
T1 sequence: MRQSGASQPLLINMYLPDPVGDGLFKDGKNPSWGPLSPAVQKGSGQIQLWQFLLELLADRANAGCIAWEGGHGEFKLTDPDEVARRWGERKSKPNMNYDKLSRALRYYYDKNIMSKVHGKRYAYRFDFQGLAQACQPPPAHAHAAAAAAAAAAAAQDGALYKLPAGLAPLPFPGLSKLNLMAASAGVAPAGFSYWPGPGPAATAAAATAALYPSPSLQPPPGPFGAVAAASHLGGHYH
Summary of the method: (§1)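 Each value of binding signal is a hexamer's read frequency for a factor divided by the same hexamer's frequency in the tag-only sample. Barcoded, bead-captured GST fusions of human transcription factors made in yeast were pooled with that sample and incubated with 200 nmole of a random double-stranded 16-mer DNA library in Tris/NaCl/DTT/glycerol buffer at room temperature for 30 min. Washing, 0.1% formaldehyde crosslinking, proximity ligation, PCR and Illumina NextSeq500 sequencing followed.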

[2] = target: ETV5 (Homo sapiens, UniProt P41161 1-510); conditions: protein: recombinant; tags: N-terminal GST; dsDNA, one strand shown
Chain of ETV5 (P41161 whole entry): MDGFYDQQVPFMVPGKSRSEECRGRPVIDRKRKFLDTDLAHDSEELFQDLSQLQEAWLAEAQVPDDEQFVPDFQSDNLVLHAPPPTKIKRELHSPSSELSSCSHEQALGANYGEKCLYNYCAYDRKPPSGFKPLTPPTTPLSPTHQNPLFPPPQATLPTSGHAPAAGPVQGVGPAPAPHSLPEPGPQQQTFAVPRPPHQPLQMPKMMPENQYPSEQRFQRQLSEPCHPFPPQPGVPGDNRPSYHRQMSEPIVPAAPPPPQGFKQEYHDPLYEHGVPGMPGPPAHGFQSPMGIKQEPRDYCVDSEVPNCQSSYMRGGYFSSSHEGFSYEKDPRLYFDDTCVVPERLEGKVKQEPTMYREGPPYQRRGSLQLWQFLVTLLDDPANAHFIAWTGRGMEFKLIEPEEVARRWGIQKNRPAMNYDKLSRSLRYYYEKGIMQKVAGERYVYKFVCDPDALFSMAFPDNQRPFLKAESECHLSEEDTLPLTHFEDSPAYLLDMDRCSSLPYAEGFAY
Summary of the method: as §1

[3] = target: HSF1 (Homo sapiens, UniProt Q00613 1-529); conditions: protein: recombinant; tags: N-terminal GST; chain copies: 3; dsDNA, one strand shown
Chain of HSF1 (Q00613 whole entry): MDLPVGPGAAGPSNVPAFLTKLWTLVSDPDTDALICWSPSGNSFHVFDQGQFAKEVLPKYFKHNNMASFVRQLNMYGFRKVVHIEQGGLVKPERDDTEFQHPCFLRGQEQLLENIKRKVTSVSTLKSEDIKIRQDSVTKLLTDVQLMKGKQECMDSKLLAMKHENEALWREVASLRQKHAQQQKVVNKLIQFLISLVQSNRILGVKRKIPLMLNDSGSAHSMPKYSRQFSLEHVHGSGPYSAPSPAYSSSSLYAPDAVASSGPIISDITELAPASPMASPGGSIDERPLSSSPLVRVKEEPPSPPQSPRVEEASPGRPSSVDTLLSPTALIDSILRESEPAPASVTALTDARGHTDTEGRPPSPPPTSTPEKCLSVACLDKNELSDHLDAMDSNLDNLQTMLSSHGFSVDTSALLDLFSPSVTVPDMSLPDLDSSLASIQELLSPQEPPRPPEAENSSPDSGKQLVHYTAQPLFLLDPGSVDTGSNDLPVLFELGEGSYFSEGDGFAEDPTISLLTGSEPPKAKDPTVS
Summary of the method: as §1

[4] = target: T2, SPIC (Homo sapiens, UniProt Q8N5J4 1-248); conditions: protein: recombinant; tags: N-terminal GST; dsDNA, one strand shown
T2 sequence: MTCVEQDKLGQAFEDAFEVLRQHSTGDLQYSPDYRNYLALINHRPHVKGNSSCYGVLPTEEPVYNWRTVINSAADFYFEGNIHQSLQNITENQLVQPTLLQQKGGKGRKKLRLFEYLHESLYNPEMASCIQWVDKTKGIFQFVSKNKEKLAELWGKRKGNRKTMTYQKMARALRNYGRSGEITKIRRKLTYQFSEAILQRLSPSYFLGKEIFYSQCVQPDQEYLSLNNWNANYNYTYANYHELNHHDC
Summary of the method: as §1

[5] = target: ELF4 (Homo sapiens, UniProt Q99607 1-663); conditions: protein: recombinant; tags: N-terminal GST; dsDNA, one strand shown
Chain of ELF4 (Q99607 whole entry): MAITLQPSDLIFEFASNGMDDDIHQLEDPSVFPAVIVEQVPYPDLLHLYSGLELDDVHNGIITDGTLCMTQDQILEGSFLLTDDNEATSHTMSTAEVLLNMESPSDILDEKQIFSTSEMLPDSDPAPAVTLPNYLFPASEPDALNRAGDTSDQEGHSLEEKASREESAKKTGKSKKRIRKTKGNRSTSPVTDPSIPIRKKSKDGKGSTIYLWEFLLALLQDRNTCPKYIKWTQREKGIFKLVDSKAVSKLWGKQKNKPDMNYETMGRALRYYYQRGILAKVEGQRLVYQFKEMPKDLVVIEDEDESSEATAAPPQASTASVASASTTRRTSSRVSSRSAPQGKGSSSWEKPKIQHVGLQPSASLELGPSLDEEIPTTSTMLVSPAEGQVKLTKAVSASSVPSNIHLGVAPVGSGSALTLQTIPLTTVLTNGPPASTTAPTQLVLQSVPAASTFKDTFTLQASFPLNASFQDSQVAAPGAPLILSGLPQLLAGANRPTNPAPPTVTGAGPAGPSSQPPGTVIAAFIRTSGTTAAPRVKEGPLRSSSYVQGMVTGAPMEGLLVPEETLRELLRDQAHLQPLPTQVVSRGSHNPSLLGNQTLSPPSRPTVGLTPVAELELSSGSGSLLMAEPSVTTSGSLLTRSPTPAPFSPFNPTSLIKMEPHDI
Summary of the method: as §1

[6] = target: T3, ELK4 (Homo sapiens, UniProt P28324-2 1-405); conditions: protein: recombinant; tags: N-terminal GST; dsDNA, one strand shown
T3 sequence: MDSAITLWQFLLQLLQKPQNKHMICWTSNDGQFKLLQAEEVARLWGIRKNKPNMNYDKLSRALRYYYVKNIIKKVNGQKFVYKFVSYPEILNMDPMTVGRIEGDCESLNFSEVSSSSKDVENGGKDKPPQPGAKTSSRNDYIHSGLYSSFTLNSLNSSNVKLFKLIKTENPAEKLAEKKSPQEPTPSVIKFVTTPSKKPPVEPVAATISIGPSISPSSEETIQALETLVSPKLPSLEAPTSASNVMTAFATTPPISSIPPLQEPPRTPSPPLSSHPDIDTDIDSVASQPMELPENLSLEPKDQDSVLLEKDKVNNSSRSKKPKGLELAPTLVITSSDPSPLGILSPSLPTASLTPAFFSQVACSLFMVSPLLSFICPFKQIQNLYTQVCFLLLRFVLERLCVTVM
Summary of the method: as §1

[7] = target: T4, ETV2 (Homo sapiens, UniProt O00321 1-342); conditions: protein: recombinant; tags: N-terminal GST; dsDNA, one strand shown
T4 sequence: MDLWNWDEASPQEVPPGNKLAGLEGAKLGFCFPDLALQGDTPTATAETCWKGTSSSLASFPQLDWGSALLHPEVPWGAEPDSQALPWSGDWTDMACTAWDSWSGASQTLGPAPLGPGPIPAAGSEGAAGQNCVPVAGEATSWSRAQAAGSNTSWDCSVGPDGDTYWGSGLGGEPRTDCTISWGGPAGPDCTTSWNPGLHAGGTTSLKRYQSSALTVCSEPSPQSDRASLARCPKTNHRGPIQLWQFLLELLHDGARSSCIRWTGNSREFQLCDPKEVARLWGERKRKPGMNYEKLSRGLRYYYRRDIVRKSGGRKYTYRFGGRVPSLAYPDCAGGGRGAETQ
Summary of the method: as §1

[8] = target: T5, ELF3 (Homo sapiens, UniProt P78545 1-371); conditions: protein: recombinant; tags: N-terminal GST; dsDNA, one strand shown
T5 sequence: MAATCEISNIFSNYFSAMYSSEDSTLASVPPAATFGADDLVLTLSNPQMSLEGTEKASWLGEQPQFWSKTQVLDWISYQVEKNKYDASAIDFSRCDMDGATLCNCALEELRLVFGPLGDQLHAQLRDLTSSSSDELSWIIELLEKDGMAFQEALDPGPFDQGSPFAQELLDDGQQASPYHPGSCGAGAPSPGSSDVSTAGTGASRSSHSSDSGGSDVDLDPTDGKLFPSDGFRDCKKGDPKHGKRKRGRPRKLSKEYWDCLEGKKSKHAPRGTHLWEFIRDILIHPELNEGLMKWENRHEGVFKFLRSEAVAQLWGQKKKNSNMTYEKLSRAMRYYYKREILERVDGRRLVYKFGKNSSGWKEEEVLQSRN
Summary of the method: as §1

[9] = target: CRX (Homo sapiens, UniProt O43186 1-299); conditions: protein: recombinant; tags: N-terminal GST; dsDNA, one strand shown
Chain of CRX (O43186 whole entry): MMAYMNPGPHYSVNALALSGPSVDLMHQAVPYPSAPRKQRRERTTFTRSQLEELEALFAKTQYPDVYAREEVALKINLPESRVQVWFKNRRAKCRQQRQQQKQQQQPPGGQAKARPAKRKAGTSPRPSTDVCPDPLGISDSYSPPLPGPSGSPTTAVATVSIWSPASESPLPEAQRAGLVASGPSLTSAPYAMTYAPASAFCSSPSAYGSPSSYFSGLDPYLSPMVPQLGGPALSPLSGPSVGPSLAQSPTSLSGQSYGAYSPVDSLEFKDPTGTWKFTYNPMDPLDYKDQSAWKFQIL
Summary of the method: as §1

[10] = target: ETV1 (Homo sapiens, UniProt P50549 1-477); conditions: protein: recombinant; tags: N-terminal GST; dsDNA, one strand shown
Chain of ETV1 (P50549 whole entry): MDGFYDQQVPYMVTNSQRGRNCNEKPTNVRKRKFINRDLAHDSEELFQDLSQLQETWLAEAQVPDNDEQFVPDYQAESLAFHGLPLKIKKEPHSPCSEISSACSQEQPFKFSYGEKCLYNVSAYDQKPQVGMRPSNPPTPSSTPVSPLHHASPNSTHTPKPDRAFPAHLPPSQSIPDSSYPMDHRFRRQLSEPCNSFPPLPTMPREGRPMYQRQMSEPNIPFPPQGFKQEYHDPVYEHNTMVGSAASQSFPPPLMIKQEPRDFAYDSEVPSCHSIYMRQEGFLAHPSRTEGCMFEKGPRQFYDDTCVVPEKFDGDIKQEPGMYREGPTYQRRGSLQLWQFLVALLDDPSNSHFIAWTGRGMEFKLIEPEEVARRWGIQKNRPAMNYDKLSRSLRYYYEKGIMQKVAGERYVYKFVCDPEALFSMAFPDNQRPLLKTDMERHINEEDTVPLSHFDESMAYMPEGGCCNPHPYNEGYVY
Summary of the method: as §1

[11] = target: T6, ERF (Homo sapiens, UniProt P50548 1-548); conditions: protein: recombinant; tags: N-terminal GST; dsDNA, one strand shown
T6 sequence: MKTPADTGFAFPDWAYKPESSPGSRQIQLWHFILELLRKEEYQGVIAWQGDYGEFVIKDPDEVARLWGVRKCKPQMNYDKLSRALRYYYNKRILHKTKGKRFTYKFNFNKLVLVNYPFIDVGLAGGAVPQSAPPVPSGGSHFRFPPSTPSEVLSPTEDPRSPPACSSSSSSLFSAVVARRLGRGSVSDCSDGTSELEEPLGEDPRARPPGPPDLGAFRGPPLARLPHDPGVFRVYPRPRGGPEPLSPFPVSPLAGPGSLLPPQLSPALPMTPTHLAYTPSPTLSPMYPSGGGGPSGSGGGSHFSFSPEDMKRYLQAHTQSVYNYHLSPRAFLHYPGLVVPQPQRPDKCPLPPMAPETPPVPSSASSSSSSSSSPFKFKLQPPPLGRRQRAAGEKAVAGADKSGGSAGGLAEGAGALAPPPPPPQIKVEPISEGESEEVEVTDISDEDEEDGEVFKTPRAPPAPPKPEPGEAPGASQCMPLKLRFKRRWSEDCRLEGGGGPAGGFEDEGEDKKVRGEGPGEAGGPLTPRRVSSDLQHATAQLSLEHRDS
Summary of the method: as §1

[12] = target: T7, ETV3L (Homo sapiens, UniProt Q6ZN32 1-361); conditions: protein: recombinant; tags: N-terminal GST; dsDNA, one strand shown
T7 sequence: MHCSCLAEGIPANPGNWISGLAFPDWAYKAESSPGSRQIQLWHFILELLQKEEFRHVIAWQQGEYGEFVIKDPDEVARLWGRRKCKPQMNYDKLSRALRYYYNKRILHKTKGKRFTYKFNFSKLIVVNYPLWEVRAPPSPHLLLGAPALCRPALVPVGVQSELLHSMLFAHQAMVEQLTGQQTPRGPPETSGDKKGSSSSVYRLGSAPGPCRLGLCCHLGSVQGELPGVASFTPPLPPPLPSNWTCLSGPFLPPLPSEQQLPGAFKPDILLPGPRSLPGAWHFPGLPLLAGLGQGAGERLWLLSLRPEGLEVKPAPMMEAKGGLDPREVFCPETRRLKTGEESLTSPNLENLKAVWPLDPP
Summary of the method: as §1

[13] = target: T8, ETS2 (Homo sapiens, UniProt P15036 1-469); conditions: protein: recombinant; tags: N-terminal GST; dsDNA, one strand shown
T8 sequence: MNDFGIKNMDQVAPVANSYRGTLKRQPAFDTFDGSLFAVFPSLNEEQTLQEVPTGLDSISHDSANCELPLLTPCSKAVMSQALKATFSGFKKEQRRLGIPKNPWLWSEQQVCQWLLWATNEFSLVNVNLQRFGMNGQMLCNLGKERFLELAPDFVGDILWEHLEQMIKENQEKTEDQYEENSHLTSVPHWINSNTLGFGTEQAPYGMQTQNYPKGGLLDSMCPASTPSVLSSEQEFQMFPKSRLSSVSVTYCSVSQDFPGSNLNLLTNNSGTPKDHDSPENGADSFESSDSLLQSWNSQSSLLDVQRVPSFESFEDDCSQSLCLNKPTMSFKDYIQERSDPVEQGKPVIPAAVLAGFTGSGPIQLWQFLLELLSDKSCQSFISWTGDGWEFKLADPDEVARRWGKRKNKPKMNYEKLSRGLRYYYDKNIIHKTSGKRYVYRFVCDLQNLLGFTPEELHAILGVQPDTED
Summary of the method: as §1

[14] = target: T9, SPDEF (Homo sapiens, UniProt O95238 1-335); conditions: protein: recombinant; tags: N-terminal GST; dsDNA, one strand shown
T9 sequence: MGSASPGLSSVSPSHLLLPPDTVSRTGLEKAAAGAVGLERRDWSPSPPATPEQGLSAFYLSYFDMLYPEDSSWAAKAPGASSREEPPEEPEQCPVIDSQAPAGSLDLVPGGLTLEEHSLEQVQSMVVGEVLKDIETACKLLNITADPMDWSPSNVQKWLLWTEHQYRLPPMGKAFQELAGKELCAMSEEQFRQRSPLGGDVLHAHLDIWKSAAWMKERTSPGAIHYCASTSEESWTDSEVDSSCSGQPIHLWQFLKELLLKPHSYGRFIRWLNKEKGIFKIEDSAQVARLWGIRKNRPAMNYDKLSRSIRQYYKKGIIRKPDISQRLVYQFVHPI
Summary of the method: as §1

[15] = target: T10, ETV7 (Homo sapiens, UniProt Q9Y603 1-341); conditions: protein: recombinant; tags: N-terminal GST; dsDNA, one strand shown
T10 sequence: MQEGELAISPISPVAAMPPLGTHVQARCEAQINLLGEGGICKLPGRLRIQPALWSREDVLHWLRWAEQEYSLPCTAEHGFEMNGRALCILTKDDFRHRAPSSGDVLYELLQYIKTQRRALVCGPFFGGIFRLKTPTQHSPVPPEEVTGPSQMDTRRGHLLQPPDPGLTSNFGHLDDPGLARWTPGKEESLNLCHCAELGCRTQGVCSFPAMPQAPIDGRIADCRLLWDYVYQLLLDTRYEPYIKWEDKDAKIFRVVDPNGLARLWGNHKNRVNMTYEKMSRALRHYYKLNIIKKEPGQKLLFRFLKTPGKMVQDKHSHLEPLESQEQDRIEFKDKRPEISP
Summary of the method: as §1

[16] = target: T11, ELF5 (Homo sapiens, UniProt Q9UKW6-2 1-255); conditions: protein: recombinant; tags: N-terminal GST; dsDNA, one strand shown
T11 sequence: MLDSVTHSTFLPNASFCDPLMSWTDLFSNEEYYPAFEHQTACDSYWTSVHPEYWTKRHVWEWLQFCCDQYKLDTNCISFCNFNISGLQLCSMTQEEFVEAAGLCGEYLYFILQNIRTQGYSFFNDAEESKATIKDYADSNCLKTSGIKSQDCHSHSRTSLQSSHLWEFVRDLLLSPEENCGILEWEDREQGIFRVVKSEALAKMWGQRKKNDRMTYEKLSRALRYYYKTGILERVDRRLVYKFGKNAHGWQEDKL
Summary of the method: as §1

[17] = target: T12, ETV3 (Homo sapiens, UniProt P41162-2 1-143); conditions: protein: recombinant; tags: N-terminal GST; dsDNA, one strand shown
T12 sequence: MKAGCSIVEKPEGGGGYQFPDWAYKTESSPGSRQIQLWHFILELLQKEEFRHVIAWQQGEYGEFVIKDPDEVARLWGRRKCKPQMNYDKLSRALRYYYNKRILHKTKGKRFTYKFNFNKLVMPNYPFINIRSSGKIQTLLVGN
Summary of the method: as §1

[18] = target: ETV6 (Homo sapiens, UniProt P41212 1-452); conditions: protein: recombinant; tags: N-terminal GST; dsDNA, one strand shown
Chain of ETV6 (P41212 whole entry): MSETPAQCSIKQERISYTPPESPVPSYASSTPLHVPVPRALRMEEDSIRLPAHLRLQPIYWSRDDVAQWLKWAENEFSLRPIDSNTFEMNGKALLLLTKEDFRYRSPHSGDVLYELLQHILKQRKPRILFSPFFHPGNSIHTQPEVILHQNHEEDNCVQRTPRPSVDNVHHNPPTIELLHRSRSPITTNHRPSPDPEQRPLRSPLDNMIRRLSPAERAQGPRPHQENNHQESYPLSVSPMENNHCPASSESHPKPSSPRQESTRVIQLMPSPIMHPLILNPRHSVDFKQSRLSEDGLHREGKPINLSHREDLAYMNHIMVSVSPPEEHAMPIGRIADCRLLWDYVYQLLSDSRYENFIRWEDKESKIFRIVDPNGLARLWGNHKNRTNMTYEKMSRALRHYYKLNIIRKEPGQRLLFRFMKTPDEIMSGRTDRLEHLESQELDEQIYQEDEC
Summary of the method: as §1

CGTATT
binding signal [1]: 1.07 fold enrichment (6-mer frequency, TF over GST control)
binding signal [2]: 1.2 fold enrichment (6-mer frequency, TF over GST control)
binding signal [3]: 1.21 fold enrichment (6-mer frequency, TF over GST control)
binding signal [4]: 1.22 fold enrichment (6-mer frequency, TF over GST control)
binding signal [5]: 1.16 fold enrichment (6-mer frequency, TF over GST control)
binding signal [6]: 1.18 fold enrichment (6-mer frequency, TF over GST control)
binding signal [7]: 1.38 fold enrichment (6-mer frequency, TF over GST control)
binding signal [8]: 1.04 fold enrichment (6-mer frequency, TF over GST control)
binding signal [9]: 1.46 fold enrichment (6-mer frequency, TF over GST control)
binding signal [10]: 1.22 fold enrichment (6-mer frequency, TF over GST control)
binding signal [11]: 1.08 fold enrichment (6-mer frequency, TF over GST control)
binding signal [12]: 1.09 fold enrichment (6-mer frequency, TF over GST control)
binding signal [13]: 1.18 fold enrichment (6-mer frequency, TF over GST control)
binding signal [14]: 1.16 fold enrichment (6-mer frequency, TF over GST control)
binding signal [15]: 1.07 fold enrichment (6-mer frequency, TF over GST control)
binding signal [16]: 1.14 fold enrichment (6-mer frequency, TF over GST control)
binding signal [17]: 1.16 fold enrichment (6-mer frequency, TF over GST control)
binding signal [18]: 1.22 fold enrichment (6-mer frequency, TF over GST control)
